Tgondii IFNg = inhibitors of Toxoplasma gondii growth with IFN-gamma; Toxoplasma gondii growth in IFN-gamma-treated host cells; hits give low values; activity change, negative = inhibition, % (test concentration not listed); 69,000 compounds, 3.8% hits; AID 1259416; in the data active = activity change below about -70%, passing the limit was not always enough;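 also: host cells are HeLa cells infected with Toxoplasma gondii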
The depositor's hits bear a star; i = inactive; ! = a repeat was not active. The full list was thinned out, with hits kept by preference.

SMILES	Tgondii IFNg
CCCCCc1nc(N)c(C#N)c(-c2ccco2)c1CCCC	-91*
COc1cc(F)ccc1-c1ncccc1NC(=O)C(C)C	4
CS(=O)(=O)N1CCC(CC(=O)O)CC1	0
c1ccc(CNc2ncnc3ccccc23)cc1	-15
COc1cccc(Cn2cccc3cc(C(F)F)nc2-3)c1	34
CCCCc1ncc(C2CC(=O)Nc3c2cnn3CCC(C)C)[nH]1 (stereo not given)	8
CN(C)C(=O)CN1CCC2(CC1)CN(CCn1cccn1)C(=O)CO2	-4
CCCCNc1nc(-c2nnc(-c3ccccc3)o2)nc2ccccc12	-89*
COc1cncc(C(=O)Nc2ccc(Cl)cc2)c1	30
Cc1ccc(CN2CCC3(CC2)CC(NC(=O)N(C)C)CCO3)s1 (stereo not given)	170
O=C1Cc2c([nH]c3ccc(Br)cc23)-c2ccccc2N1	3
CC(=O)c1nnn(-c2ccc(F)cc2)c1N1CCC(N2CCOCC2)CC1	41
Cn1c(-c2ccccc2)cnc1NC(=O)c1ccc(C2CCN(S(C)(=O)=O)CC2)nc1	-34
COc1ccccc1-c1cc(NC(=O)Cn2c(=O)cc(C)c3ccccc32)n(C)n1	4
O=S(=O)(Cc1ccccc1)N1CCC2(CCN(Cc3ccc(Cl)cc3)C2)C1 (stereo not given)	-5
O=C1CCC2(CCN1)CCN(C(=O)Cc1ccc(O)c(Cl)c1)CC2	5
CCOc1ccc(C(=O)NC2CCN(S(=O)(=O)c3ccccc3)CC2)cc1	-84*
O=C(CN1C(=O)C2CCCCN2S(=O)(=O)c2ccccc21)N1CCOCC1 (stereo not given)	-3
c1ccc(C2CN(c3ncnc4c3CCNC4)CCO2)cc1 (stereo not given)	47
OCC1(CCc2ccccc2)CCCN(c2cnc3ccccc3n2)C1 (stereo not given)	-8
CCOc1ccc(NS(=O)(=O)c2ccc(NC(=O)c3cccs3)cc2)cc1	2
COc1ccc(-n2nnc(C(C)=O)c2NCc2ccco2)cc1	62
c1ccc(-c2nc3ccccc3nc2-c2cccc3ccccc23)cc1	27
Cc1cc(NC(=S)NC(=O)c2cccs2)ccc1-c1cc2ccccc2oc1=O	-80*
Cc1oc(C2CCN(C(=O)Nc3cccc(Cl)c3C)CC2)nc1C(=O)N(C)C	15
SMILES	Tgondii IFNg
CCS(=O)(=O)N1Cc2nccn2CC(COc2cccnc2)C1 (stereo not given)	10
CNC(=O)[C@H]1CC2CN(C(=O)c3ccc4c(c3)OCO4)CC2N1C(C)C (stereo not given in full)	7
CCc1nc(C)c(C(=O)N(C)Cc2csc(C(C)C)n2)o1	-92*
CN(C)C(=O)N1CCO[C@@H]2[C@H]1CC[C@H]2OCCN1CCCC1	-3
Cc1ccc(NC(=O)N2CCN(Cc3nc(-c4cccc(Cl)c4)oc3C)CC2)cc1	0
CCCCOc1ccc(CC(=O)NO)cc1	-100*!
CC(C)(C)c1ncc2c(n1)CN(C(=O)c1ccc(-n3cnnn3)cc1)C2	-8
O=C(c1cccs1)N1CCC2(CC1)Nc1ccccc1-n1cccc12	33
O=C(NCCc1csc(-c2cccc(F)c2)n1)c1ccccc1F	-22
Cc1cc(-c2cc(=O)[nH]c(-c3ccccn3)n2)no1	1
COC(=O)C1=C(C)NC(C)=C(C(=O)O[C@@H]2CCCN(Cc3ccccc3)C2)[C@@H]1c1cccc([N+](=O)[O-])c1	32
CC(C)Nc1ncnc2c1CCN(C(=O)Cc1ccccn1)CC2	9
O=C(O)C1CC(=O)N(c2ccc(CCc3ccccn3)cc2)C1 (stereo not given)	1
Cc1ccc(CN2CCC(N(C)C)CC2C(=O)O)cc1 (stereo not given)	i
COc1ccc(CC(=O)Nc2ccc(-c3nc(-c4ccccc4)co3)cc2)cc1	1
Cc1ccc2cc(CN(Cc3ccccc3)S(=O)(=O)c3ccccc3)c(=O)[nH]c2c1	-36
Cc1ccc(Nc2nc(C(=O)Nc3ccc(F)cc3C)nc3ccccc23)cc1	59
C=CCN(Cc1ccc2c(c1)OCCCO2)Cc1ccco1	3
CCn1nnc2c1CCN(C(=O)N(C)C)C2COCc1cccnc1 (stereo not given)	3
Cc1ccc(-c2nnc(-c3ccccc3)n2-c2ccc(C)cc2)cc1	-3
O=C(c1ccc(F)c(F)c1)N1CCn2nnc(COc3ccccn3)c2C1	1
CN(C)C1CCN(C(=O)c2cnc(-c3noc4cc(-c5ccc(F)cc5)ccc34)s2)CC1	-82*
CCCN1C(=O)CCc2cc(NS(=O)(=O)c3ccc(C(F)(F)F)cc3)ccc21	-82*
COCC(=O)N1CCC2(CCCN(C(=O)Cc3cccnc3)C2)C1 (stereo not given)	-5
CC(=O)c1ccc2c(c1)N(CCCN1CCN(CCO)CC1)c1ccccc1S2	28
SMILES	Tgondii IFNg
CC(C)(C)c1ccc(S(=O)(=O)N2CCc3nc(-c4ccccc4)sc3C2)cc1	8
COc1cc(C)ccc1S(=O)(=O)N1CCC2(CCN(C)C2)CC1	-15
Cc1[nH]c2ccc(CNC(=O)C(C)n3cc(Cl)cn3)cc2c1C (stereo not given)	1
CC1(C)CCC(CN2CCN(c3ccc(C(=O)NS(=O)(=O)c4ccc(NCC5CCOCC5)c([N+](=O)[O-])c4)c(Oc4cnc5[nH]ccc5c4)c3)CC2)=C(c2ccc(Cl)cc2)C1	-80*
C=CCN1CCOCC2(C1)CN(Cc1ccc(F)cc1)CCO2 (stereo not given)	-5
CC(C)N1CCOCC2(C1)CN(S(C)(=O)=O)CCO2 (stereo not given)	6
Cc1onc(-c2c(Cl)cccc2Cl)c1C(=O)Sc1ncccc1C(F)(F)F	35
C[C@@H]1CCCCO[C@H](CN(C)S(=O)(=O)c2ccc(Cl)cc2)[C@H](C)CN([C@@H](C)CO)C(=O)c2cc(NC(=O)Nc3ccc(C(F)(F)F)cc3)ccc2O1	-56
CC(C)CN1C(=O)CCc2cc(NS(=O)(=O)c3ccc(Cl)cc3)ccc21	-80*
CN1CCN(C(=O)[C@H]2CC3CN(c4ncc(F)cn4)CC3N2C)CC1 (stereo not given in full)	-2
O=C(c1ccc(Br)cc1)N1CCc2c([nH]c3ccccc23)C1c1ccc(F)cc1 (stereo not given)	-94*
CCc1nccc(-c2c(-c3ccccc3)ncn2CCN2CCOCC2)n1	-80*
COc1ccc(NS(=O)(=O)c2cc3c4c(c2)CCN4C(=O)CC3)cc1	-15
C=CCOC1CC2COCC(C1)N2Cc1cccc(F)c1 (stereo not given)	-1
C=CCn1c(=O)c(C(=O)Nc2nccc(C)n2)c(O)c2ccccc21	28
C[C@H](CO)N1C[C@H](C)[C@@H](CN(C)CC2CCCCC2)OCc2cnnn2CCCC1=O	91
CC(C)NC(=O)Nc1ccc2c(c1)C(=O)N([C@@H](C)CO)C[C@@H](C)[C@@H](CN(C)C(=O)C1CCCCC1)OCCCC[C@H](C)O2	307
COCC#Cc1ccc2c(c1)O[C@H](CN(C)C(=O)C1CCOCC1)[C@H](C)CN([C@H](C)CO)S2(=O)=O	65
CNC(=O)[C@@]12CCC3(CCN(C(=O)NCc4cccc(OC)c4)CC3)[C@H]1CN(C(C)=O)C2	-28
CC(Cn1cnc2c3cc(F)ccc3n(CC(=O)NC3CCCC3)c2c1=O)c1ccccc1 (stereo not given)	-102*
Cc1cccc(CN2C[C@H]3[C@H](C(=O)N(C)C)CCS(=O)(=O)[C@H]3C2)c1	-47

Compound activity: PubChem BioAssay, Broad Institute
